Drawing on PubChem BioAssay (EPA / NIEHS), this text covers outcome and AC50 for 7 compounds.

Calls of active or inactive are those of the source. The calls were made as follows: active = hit-call score of the fitted dose curve at least 0.9, where 1 is the maximum; inactive = score below 0.9.

A short description of assay [1]: APR_HepG2_StressKinase_1hr: Apredica 1-hour HepG2 Assay for Stress Kinase (AID 2282906). To be noted: HepG2 stress kinase (phospho-c-Jun) imaging, actives raise or lower the signal. The procedure, abridged:
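High-content imaging of phospho-c-Jun immunostaining (with Hoechst nuclear identification) after a 1 h exposure of HepG2 cells to 10 concentrations from 0.39 to 200 uM, final DMSO 0.5%. Fitted bidirectionally against DMSO.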

Assay [2] is described as follows: APR_HepG2_NuclearSize_24hr: Apredica 24-hour HepG2 Assay for Nuclear Size (AID 2282907). The settings on record: high-content imaging, actives raise or lower the signal. The procedure, abridged:
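After fixation and permeabilization, 24-hr-treated HepG2 cells were stained with Hoechst 33342 and imaged on an ArrayScan (20x). Doses spanned 0.39–200 uM in duplicate. Nuclear diameter changes in either direction were fitted relative to 0.5% DMSO controls.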

A short description of assay [3]: APR_HepG2_CellLoss_24hr: Apredica 24-hour HepG2 Assay for Cell Loss (AID 2282908).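 As to AC50: fit in both directions so a hit may be cell loss or gain.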 The settings on record: high-content imaging. The procedure, abridged: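 Duplicate wells received compound at ten concentrations (0.39–200 uM; final DMSO 0.5% v/v). After fixation with formaldehyde, nuclei stained with Hoechst 33342 were imaged at 20x. Loss or gain of cell count was fitted relative to DMSO controls.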

A short description of assay [4]: APR_HepG2_MicrotubuleCSK_24hr: Apredica 24-hour HepG2 Assay for Microtubule CSK Stabilty (AID 2282909). To be noted: HepG2 microtubule cytoskeleton imaging, actives raise or lower the signal. In a few lines:
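Microtubule stability is scored from tubulin immunofluorescence in fixed HepG2 cells imaged at 20x. Cells receive ten compound concentrations up to 200 uM for 24 h; taxol and DMSO serve as positive and negative controls.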

A short description of assay [5]: APR_HepG2_MitoticArrest_24hr: Apredica 24-hour HepG2 Assay for Mitotic Arrest (AID 2282910). To be noted: high-content imaging, actives raise or lower the signal. The procedure, abridged:
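High-content imaging of fixed HepG2 cells labeled with Hoechst 33342 and anti-phospho-histone H3, after 24 h treatment. Ten concentrations 0.39 to 200 uM in duplicate, final DMSO 0.5%; changes fitted both directions relative to DMSO.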

A short description of assay [6]: APR_HepG2_MitoMembPot_24hr: Apredica 24-hour HepG2 Assay for Mitochondrial Membrane Potential (AID 2282911). The settings on record: imaging, actives raise or lower the signal. The procedure, abridged: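 HepG2 cells exposed 24 h to 0.39–200 uM compounds in duplicate, 0.5% v/v DMSO final. MitoTracker Red CMXRos 250 nM loaded 30 min before formaldehyde fixation; high-content imaging at 20x, bidirectional fit versus DMSO.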

Assay [7] can be described thus: APR_HepG2_MitoMass_24hr: Apredica 24-hour HepG2 Assay for Mitochondrial Mass (AID 2282912). To be noted: high-content imaging, actives raise or lower the signal. In a few lines:
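Readout: fluorescence of MitoTracker Red CMXRos (250 nM, added 30 min pre-fixation) in fixed HepG2 cells imaged by HCS. Exposure lasted 24 hr at 0.39–200 uM; increases and decreases were both fitted relative to DMSO.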

The nature of assay [8]: APR_HepG2_CellCycleArrest_72hr: Apredica 72-hour HepG2 Assay for Cell Cycle Arrest (AID 2282914). To be noted: high-content imaging, actives raise or lower the signal. The procedure, abridged: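 HepG2 cells exposed 72 h in duplicate to 0.39–200 uM compound, 0.5% DMSO final. Formaldehyde-fixed, Hoechst 33342-stained nuclei imaged at 20x, six fields per well; DNA content per valid cell quantified by cell-cycle image analysis, bidirectional fit versus DMSO.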

Assay [9] in a line: APR_HepG2_P-H2AX_72hr: Apredica 72-hour HepG2 Assay for H2AX Phosphorylation (AID 2282916).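 Also: phospho-histone H2A.x immunostain intensity per cell marking DNA damage.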 The settings on record: imaging, actives raise or lower the signal. The procedure, abridged:
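Phospho-H2A.x imaging endpoint in HepG2 after 72 hr compound exposure (0.39–200 uM, duplicate wells). Activity derived by bidirectional curve fitting with DMSO as baseline.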

Assay [10] in a line: APR_HepG2_MitoMembPot_72hr: Apredica 72-hour HepG2 Assay for Mitochondrial Membrane Potential (AID 2282917). To be noted: imaging, actives raise or lower the signal. The procedure, abridged:
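Membrane potential read by MitoTracker Red CMXRos (250 nM, 30 min, pre-fixation) fluorescence imaging of HepG2 after 72 hr exposure. Ten concentrations, 0.39–200 uM, duplicate wells, 0.5% DMSO; fitted in both directions against DMSO baseline.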

Assay [11] in a line: APR_HepG2_MicrotubuleCSK_72hr: Apredica 72-hour HepG2 Assay for Microtubule CSK Stabilty (AID 2282919). The settings on record: HepG2 microtubule cytoskeleton, high-content imaging, actives raise or lower the signal. The procedure, abridged: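 High-content imaging of alpha-tubulin staining in fixed HepG2 cells after 72 hr treatment with ten concentrations from 0.39 to 200 uM (0.5% DMSO). Fitting was bidirectional against DMSO; taxol served as positive control.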

Assay [12] can be described thus: APR_HepG2_P-H2AX_24hr: Apredica 24-hour HepG2 Assay for H2AX Phosphorylation (AID 2282920). The settings on record: high-content imaging, actives raise or lower the signal. In a few lines:
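HepG2 cells dosed 24 h at 0.39–200 uM (10 points, duplicate, 0.5% DMSO final). Formaldehyde-fixed and permeabilized, then immunostained for phospho-H2A.x with Hoechst. Fluorescence quantified by high-content imaging, fitted bidirectionally versus DMSO.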

Assay [13] is described as follows: APR_HepG2_StressKinase_72hr: Apredica 72-hour HepG2 Assay for Stress Kinase (AID 2282921). To be noted: HepG2 stress kinase (phospho-c-Jun) imaging, actives raise or lower the signal. The procedure, abridged: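 Stress kinase signal reflects nuclear phospho-c-Jun staining in fixed, permeabilized cells exposed 72 h to compound at 0.39–200 uM; DMSO-normalized, fitted for increases or decreases.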

Assay [14] is described as follows: APR_HepG2_StressKinase_24hr: Apredica 24-hour HepG2 Assay for Stress Kinase (AID 2282922). The settings on record: HepG2 stress kinase (phospho-c-Jun) imaging, actives raise or lower the signal. The procedure, abridged: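 High-content imaging of phospho-c-Jun immunofluorescence in fixed, permeabilized HepG2 cells after 24 h dosing. Ten concentrations, 0.39 to 200 uM, run in duplicate at 0.5% v/v DMSO; gain or loss of signal versus DMSO.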

Assay [15] in a line: APR_HepG2_MitoMass_72hr: Apredica 72-hour HepG2 Assay for Mitochondrial Mass (AID 2282924).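 Also: MitoTracker Red CMXRos stain intensity per cell imaged as mitochondrial mass.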 To be noted: high-content imaging, actives raise or lower the signal. In a few lines:
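Readout is imaged MitoTracker Red (250 nM, 30 min, pre-fixation) signal, fitted bidirectionally against DMSO baseline. Human HepG2 liver cells received compound 0.39–200 uM in duplicate for 72 hr, final DMSO 0.5%.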

A short description of assay [16]: APR_HepG2_NuclearSize_72hr: Apredica 72-hour HepG2 Assay for Nuclear Size (AID 2282925). The settings on record: high-content imaging, actives raise or lower the signal. In a few lines:
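Nuclear size was read by high-content imaging of Hoechst 33342 stain after formaldehyde fixation. Compounds ran 72 h on HepG2 at 0.39 to 200 uM, with final DMSO 0.5% v/v. Curves fitted both directions relative to DMSO control.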

The nature of assay [17]: APR_HepG2_p53Act_24hr: Apredica 24-hour HepG2 Assay for p53 Activation (AID 2282913).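 Also: p53 protein immunofluorescence averaged per cell in HepG2 with Hoechst nuclei.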 The settings on record: high-content imaging, actives raise or lower the signal. In a few lines: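 HepG2 cells exposed 24 h to compounds at 0.39–200 uM in duplicate, 0.5% v/v DMSO final; fixed, permeabilized, stained with anti-p53 antibody and Hoechst 33342; fluorescence imaging; bidirectional curve fit versus DMSO.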

A short description of assay [18]: APR_HepG2_MitoticArrest_72hr: Apredica 72-hour HepG2 Assay for Mitotic Arrest (AID 2282918). To be noted: high-content imaging, actives raise or lower the signal. In a few lines:
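HepG2 cells treated 72 h at 0.39–200 uM, 0.5% DMSO final; formaldehyde-fixed, stained with Hoechst 33342 and phospho-histone H3 antibody, imaged by high-content fluorescence; bidirectional fit versus DMSO.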

Assay [19] in a line: APR_HepG2_p53Act_72hr: Apredica 72-hour HepG2 Assay for p53 Activation (AID 2282923).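 Also: average cellular p53 protein immunofluorescence intensity in HepG2 cells.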 To be noted: high-content imaging, actives raise or lower the signal. The procedure, abridged:
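Fixed-cell p53 staining (sheep primary, Cy5 secondary) measured by fluorescence imaging following 72 hr treatment at 0.39–200 uM in 0.5% DMSO; DMSO served as negative control and baseline.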

The nature of assay [20]: APR_HepG2_CellLoss_72hr: Apredica 72-hour HepG2 Assay for Cell Loss (AID 2282915). To be noted: high-content imaging. In a few lines: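 Cell number comes from Hoechst 33342-labelled nuclei, imaged at 20x after 3.7% formaldehyde fixation. Dosing was 0.39–200 uM, ten concentrations in duplicate, 0.5% DMSO final, for 72 h. Bidirectional fit relative to DMSO baseline.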

A word on the AC50: it is the concentration giving half of the maximal activity seen. On to `CCNc1nc(NC(C)C)nc(SC)n1`, for which the call in assay [1], in assay [2], in assay [3], in assay [4], in assay [5] and in [6] was inactive. In addition, the compound was called inactive in assay [7], in assay [8], in assay [9], in assay [11], in assay [12] and in assay [13]. In addition, the call in [14], in [15] and in [16] was inactive. Also, in assay [10], the AC50 was 59.6 µM (active).
Regarding `ClC1=C(Cl)[C@]2(Cl)[C@@H]3[C@H]4C[C@H]([C@@H]5O[C@H]45)[C@@H]3[C@@]1(Cl)C2(Cl)Cl`, the call in [2], in assay [3], in assay [4], in assay [5], in assay [7] and in assay [17] was inactive. In addition, the outcome in assay [8], in [9], in [10], in assay [18], in assay [11] and in assay [12] was inactive. Further, the compound was classed as inactive in [13], in [14], in [19], in assay [15] and in [16]. Also, the concentration at half-maximal activity (AC50) in assay [6] was 59.3 µM (active).
As to `Cc1cc(O)ccc1Cl`, the result in assay [2], in assay [3], in [4], in assay [5], in assay [6] and in [7] was inactive. In addition, the outcome in assay [17], in assay [8], in assay [20], in assay [9], in assay [10] and in assay [18] was inactive. Further, the result in [11], in [12], in assay [13], in assay [14], in assay [15] and in assay [16] was inactive.
With `CC#Cc1cc(C)nc(Nc2ccccc2)n1`, the compound was called inactive in assay [2], in assay [3], in assay [4], in [5], in assay [6] and in [7]. Moreover, the compound was called inactive in [17], in assay [9], in assay [10], in [11], in assay [12] and in assay [13]. Moreover, the result in assay [14], in assay [15] and in [16] was inactive. For the same compound, the AC50 in assay [8] was 96.1 µM (active); in [20], 69.8 µM (active).
With `O=C(NC(=O)c1c(F)cccc1F)Nc1cc(Cl)c(OC(F)(F)C(F)F)c(Cl)c1`, the result in assay [2], in assay [3], in assay [4], in [5], in [6] and in assay [7] was inactive. For the same compound, the compound was called inactive in [17], in assay [8], in [9], in assay [10], in assay [11] and in [12]. In addition, the result in assay [13], in assay [14], in assay [15] and in assay [16] was inactive. In addition, the concentration at half-maximal activity (AC50) in [18] was 16.9 µM (active).
On to `CCOCCOC(C)=O`, for which the result in assay [2], in assay [3], in assay [4], in assay [5], in assay [6] and in assay [7] was inactive. Also, the compound was called inactive in assay [17], in assay [20], in [9], in assay [10], in assay [18] and in assay [11]. Also, the call in assay [12], in assay [13], in [14], in assay [19], in [15] and in assay [16] was inactive.
Consider `CCC(C)(c1ccc(O)cc1)c1ccc(O)cc1`, for which the compound was called inactive in assay [2], in assay [4], in assay [8], in assay [9], in assay [14] and in assay [16]. The concentration at half-maximal activity (AC50) in assay [3] is 111 µM (active); in assay [5], 106 µM (active); in assay [6], 57.6 µM (active); in [7], 127 µM (active); in assay [17], 101 µM (active); in assay [20], 108 µM (active). Besides, the half-maximal activity concentration (AC50) was 104 µM (active) in assay [12] and 34.3 µM (active) in assay [13].
